Molecules are shown by their SMILES. Among all 220,000 compounds or so, fewer than 10 were called active. Inconclusive results (about 92%) are left out. The rule behind the calls is not given here. The list is a sample of the results.

The target of this assay is Guanine nucleotide-binding protein G(o) subunit alpha (Homo sapiens) + Regulator of G-protein signaling 19 (Homo sapiens) (UniProt P09471+P49795). Kind of assay: regulators of RGS19 binding to Galphao, biochemical, multiplexed bead flow cytometry (AID 1440).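 Note: fluorescent Galpha o activated by aluminum fluoride binding bead-coupled RGS19.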 The settings on record: at 10 µM. In general terms: In flow cytometry, cells or beads pass a laser one at a time.
Sequence of Guanine nucleotide-binding protein G(o) subunit alpha (Homo sapiens) + Regulator of G-protein signaling 19 (Homo sapiens) (P09471 whole entry, looked up): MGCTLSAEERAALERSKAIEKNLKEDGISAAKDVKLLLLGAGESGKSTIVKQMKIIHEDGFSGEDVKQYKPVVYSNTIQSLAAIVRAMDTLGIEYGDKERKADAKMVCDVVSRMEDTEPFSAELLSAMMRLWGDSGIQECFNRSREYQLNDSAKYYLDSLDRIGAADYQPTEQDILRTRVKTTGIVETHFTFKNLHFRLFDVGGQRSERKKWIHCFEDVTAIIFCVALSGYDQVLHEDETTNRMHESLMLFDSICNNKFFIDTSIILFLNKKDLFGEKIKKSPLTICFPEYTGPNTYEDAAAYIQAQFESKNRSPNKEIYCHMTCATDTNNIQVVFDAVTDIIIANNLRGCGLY
Sequence of Guanine nucleotide-binding protein G(o) subunit alpha (Homo sapiens) + Regulator of G-protein signaling 19 (Homo sapiens) (P49795 whole entry, looked up): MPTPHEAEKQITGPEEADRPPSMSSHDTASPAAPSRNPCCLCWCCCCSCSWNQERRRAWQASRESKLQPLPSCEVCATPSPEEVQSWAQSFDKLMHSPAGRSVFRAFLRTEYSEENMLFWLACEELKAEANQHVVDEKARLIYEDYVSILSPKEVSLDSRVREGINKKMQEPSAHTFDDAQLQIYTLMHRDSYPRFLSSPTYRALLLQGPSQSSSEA
For the molecule `O=C(COc1ccc2ccccc2c1)Nc1cccc2cccnc12`, the binding response (% of control) turned out to be 110%.
Regarding `COc1ccc(NC(=O)CCNS(=O)(=O)c2ccc(Br)s2)cc1`, the binding response (% of control) worked out at 110%.
For `Cc1ccc(S(=O)(=O)N2CC3(C)CN(S(=O)(=O)c4ccc(C)cc4)CC(C)(C2)C3=O)cc1` the value was 103%; for `Cc1cc(C)nc(SCC(=O)Nc2ncc3c(n2)CC(C)(C)CC3=O)n1`, 62.4%; for `Cc1cc(NC(=O)Cn2c(=O)c3c(ncn3CCC(C)C)n(Cc3ccccc3)c2=O)no1`, 106%.
In the case of `O=c1c(Cc2ccc(Cl)cc2Cl)c(O)ccn1Cc1ccc(Cl)cc1` it was 97.7%.
For the molecule `CCOc1c2ccc(C(=O)NCc3ccc(OC)cc3)cc2nn1CCOC`, the binding response (% of control) was 92.2%.
In the case of `O=C(Nc1cccnc1)C1CCCN1S(=O)(=O)c1ccc(Cl)c(Cl)c1` (configuration not stated) it was 114%; in that of `COc1ccccc1CNc1ccc(C(=O)O)cc1`, 121%.
For `COc1ccc(OC)c(C2C(C#N)=C(N)Oc3c2c(C)nn3-c2cccc(Cl)c2)c1` (configuration not stated) the value was 96.4%; for `Cc1ccc2c(CN3CCN(CCO)CC3)cc(=O)oc2c1C`, 111%; for `CCN1CCCC1CNC(=O)C(NC(=O)C1CCC(C)CC1)C(C)C` (configuration not stated), 107%.
For `O=C(CN1C(=O)S/C(=C/c2cccs2)C1=O)N1CCOCC1` the value was 99.9%; for `CCOCCCNC(=O)C(c1ccc(Cl)cc1)N(Cc1cccs1)C(=O)CNC(C)=O` (configuration not stated), 90%.
With `Cc1ccc(-c2cnc(N)n2C)cc1C`, the binding response (% of control) was 94.5%.
For `CCc1ccc(OC)c(S(=O)(=O)NCCOc2ccccc2)c1` the value was 41.2%; for `Fc1ccc(CNC(=S)Nc2ccccc2Cl)cc1`, -28%; for `COC(=O)CCC(=O)Nc1cccc(C(=O)Nc2cccc(Cl)c2)c1`, 100%.
For `Cc1ccc(NC(=O)c2cc(-n3cnnc3)ccc2Cl)cc1` the value was 100%; for `CC1(C)CC(=O)C(C(=S)Nc2ccccc2)=C(NCCN2CCOCC2)C1`, 118%; for `Cc1ccc(Cn2ncn3c(cc4ccccc43)c2=O)cc1`, 87.2%.
For `O=C(NCc1ccco1)C1CCN(S(=O)(=O)N2CCC3(CC2)OCCO3)CC1` the value was 45.9%; for `CCOc1ccc(C2NC(=O)c3sc(=S)n(-c4ccccc4)c3N2)cc1` (configuration not stated), 87.5%.
On to `Cc1ccccc1-n1nc(C)c2cc(C(=O)N3CCN(S(=O)(=O)c4ccc(Cl)cc4)CC3)sc21`, for which the binding response (% of control) amounted to 94.8%.
In the case of `O=C(Nc1cccc(C(F)(F)F)c1)c1cc2c(s1)-c1ccccc1OC2` it was 119%; in that of `COc1ccc2cnnc(SCC(=O)Nc3ccccc3)c2c1OC`, 118%; in that of `CCCCN(CC(=O)Nc1c(C)cccc1CC)C(=O)SCC`, 101%.
In the case of `Cc1ccc(C)c(Cn2nnc3c(=O)[nH]c(C4CCCN(C(=O)C5CCCCC5)C4)nc32)c1` (configuration not stated) it was 109%; in that of `COC(=O)c1cc(OC)c(OC)cc1NC(=O)CCC1CCCC1`, 107%; in that of `COc1ccc(CC(=O)OCc2cc3ccccc3[nH]c2=O)cc1`, 90.7%.
For `Cc1cc(NC(=O)c2cnn3c(C(F)(F)F)cc(-c4ccccc4)nc23)no1`, the binding response (% of control) was found to be 103%.
For `O=C(CN1C(=O)C2C3C=CC(C3)C2C1=O)Nc1cccc2c1CCCC2` (configuration not stated) the value was 187%; for `Nc1c2c(nc3ccn(Cc4ccccc4)c(=O)c13)CCC2`, 72.4%; for `COC(=O)CSc1nnnn1-c1cccc2ccccc12`, 106%.
In the case of `CN(CCCC(=O)NCc1ccco1)S(=O)(=O)c1ccccc1` it was 98.9%.
For `Fc1ccccc1OCCSc1nnnn1-c1ccccc1` the value was 25.6%; for `O=C(c1ccco1)N1CCC(c2nc(-c3ccc(F)cc3)no2)CC1`, 75.6%.
Turning to `COc1ccc(-c2nc(-c3cccs3)c(-c3cccs3)[nH]2)cc1O`, the binding response (% of control) amounted to 102%.
In the case of `Cc1cccc(NC(=S)NC2CC3CCC(C2)N3Cc2ccco2)c1` (configuration not stated) it was 113%.
In the case of `CC(NC(=O)Nc1ccc(F)cc1F)c1ccncc1` (configuration not stated) it was 70.2%; in that of `CCOc1ccc(-c2c(C(=O)N/N=C/c3ccccc3)nnn2-c2nonc2N)cc1`, 91.3%; in that of `CCCN(CCC)CCOc1cc(C)ccc1C(C)C`, 116%.
For `CC(C)C(CC(=O)NCc1ccco1)c1ccco1` (configuration not stated) the value was 172%.
Turning to `CCOc1ccc(NC(=O)CSc2nc3ccccc3c(=O)n2CCNC(C)=O)cc1`, the binding response (% of control) turned out to be 97.9%.
Take `O=C(NN=C1CCCCC1)c1ccccc1OCc1ccc(F)cc1`: the binding response (% of control) worked out at 118%.
For `Cc1nc2ccccc2c(=O)n1NC(=O)COc1ccccc1` the value was 103%; for `CC(C)(C)NC(=O)c1ccc2nsnc2c1`, 141%; for `O=C(Nc1nc(N2C(=O)c3ccccc3C2=O)n(-c2ccccc2)n1)c1ccccc1`, -19.9%.
As for `Cn1c(Cl)cnc1C(O)c1ccccc1` (configuration not stated), the binding response (% of control) was determined as 105%.
In the case of `Cc1c(Br)c(C(F)(F)F)nn1CC(=O)N1CCCC1` it was 99.7%; in that of `CCOC(=O)c1[nH]nc(-c2cc(CC)c(O)cc2O)c1-c1cscn1`, 56.9%; in that of `CC(=O)N(c1ccc(C(C)C)cc1)C1C=CS(=O)(=O)C1` (configuration not stated), 103%.
In the case of `CCCCC(=O)Nc1nc(C)c(-c2csc(Nc3cc(Cl)ccc3OC)n2)s1` it was 148%; in that of `COc1cccc(OC)c1C(=O)Nc1ccc(NC(=O)c2ccco2)cc1`, 112%.
In the case of `CCOC(=O)C1=C(c2ccccc2)NC(=O)NC1c1ccc(OCC#N)c(OC)c1` (configuration not stated) it was 119%.
As for `CCOC(=O)C1Cn2c(nc3c(c2=O)C2(CCCC2)Cc2ccccc2-3)S1` (configuration not stated), the binding response (% of control) was 102%.
In the case of `CCOC(=O)N1CCC(NC(=O)CCCN2C(=O)CSc3ncccc32)CC1` it was 353%.
